According to PubChem BioAssay (NCI):
Several values for one entry are separate records, joined by “and”; a condition that tells them apart may be missing. Identical values can stand only once. Compounds without any hit were thinned out: in the full panel of roughly 83,000, 20% have a hit.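 Values shown are percent growth following 48 h exposure of cells in 96-well plates to a single concentration of compound; below 10 was considered active.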 Activity calls are given as the source filed them.

Each molecule was assayed on CCRF-CEM leukemia (assay: NCI-60 one-dose screen, 48 h (100 = growth as untreated, 0 = no growth, -100 = all killed)). Conditions: 0.25 µM.
Description: Growth inhibition of the CCRF-CEM human tumor cell line is measured as a screen for anti-cancer activity. Cells are grown in 96 well plates and exposed to the test compound for 48 hours. Compounds are tested at a single concentration, which is 10^-5 M for most compounds. The reported endpoint is percent growth (GI% or GIPRCNT), where numbers from 0 - 100% represent growth inhibition, and numbers from -100% - 0 represent cell death. For example, a value of 40 represents 60% growth inhibition. A value of 0 means no net growth occurred over the course of the experiment. A value of -40 indicates 40% of cells at the beginning of the experiment died by the end of the experiment. A value of -100 means all cells are dead at the end of the experiment.
NCI-60 Human Tumor Cell Lines Screen was performed using the standard one-dose NCI protocol, which is described in more detail at https://dtp.cancer.gov/discovery_development/nci-60/default.htm.
Compounds with GIPRCNT values below 10 were considered active. Activity score was based on GIPRCNT using the following formula: […]
Score is 0 for GIPRCNT values of 100 or above, 50 for GIPRCNT values of 0, and 100 for GIPRCNT values of -100.

| Structure (SMILES) | growth |
| --- | --- |
| CCCCCCCCCCCCCCCc1ccc(Cl)c(O)c1Cl (tested in a mixture with another compound) | 18.3% (inactive) |

Same assay, conditions: 10 µM

| Structure (SMILES) | growth |
| --- | --- |
| O=C(O)c1sccc1O | 47.7% (inactive) |
| CCCCCCCCCCCCCCCc1ccc(Cl)c(O)c1Cl (tested in a mixture with another compound) | 93% (inactive) |

Same assay, conditions: 10 µM unless noted

| Structure (SMILES) | growth |
| --- | --- |
| N/C(=N\N=C\c1ccc2c(c1)OCO2)N/N=C\c1ccc2c(c1)OCO2 | 50.6% (inactive) and 45.3% (inactive) |
| COc1cc2nc(N3CCC[C@@H](NC(=O)C4COc5ccccc5O4)C3)nc(N)c2cc1OC (stereo not given in full) | 96.2% (inactive) and 103% (inactive) |
| O=C=NC(c1ccccc1)(c1ccccc1)c1ccccc1 | 102% (inactive) |
| C1CCCCNCCC1 | 104% (inactive) |
| CCC(C)C1(C2CCCC2)NC(=O)NC1=O (stereo not given) | 92.8% (inactive) and 107% (inactive) |
| NC(=S)NS(=O)(=O)c1ccc(N)cc1 | 106% (inactive) |
| CN1CCN(Cc2occc(=O)c2O)CCN(C)CCN(Cc2occc(=O)c2O)CC1 | 91.5% (inactive) and 49% (inactive) |
| CC[N+](CC)(CC(=O)Nc1c(C)cccc1C)Cc1ccccc1 | 2.65% (active) |
| CC1=C(/C=C/C(C)=C/C=C/C(C)=C/C(=O)O)C(C)(C)CCC1 | 78.5% (inactive) and 92.8% (inactive) and 103% (inactive) |
| O=C(/C=C/c1ccccn1)c1ccccc1O | 13.3% (inactive) |
| O=C(Nc1cccc(-n2ccc3c(NC(=O)c4ccccc4)nccc32)c1)c1ccc(Cl)c(C(F)(F)F)c1 | -25.3% (active) and 40.3% (inactive) |
| CN(C)CCCNC1=C(Cl)C(=O)c2ccccc2C1=O | 80% (inactive) and 81.3% (inactive) |
| O=S(=O)(Nc1ccccc1)C1CCCCC1 | 105% (inactive) |
| CCN(CC)CCC(CNc1ccnc2cc(Cl)ccc12)c1ccc(OC)cc1 (stereo not given) | 63.4% (inactive) and 45.8% (inactive) |
| CC(=O)Nc1ccc2cc3ccc(NC(C)=O)cc3nc2c1 | 78.9% (inactive) and 104% (inactive) |
| c1ccc2c(CC3=NCCN3)cccc2c1 | 99.8% (inactive) |
| O=C1OC2(c3ccccc31)c1ccc(O)c(O)c1Oc1c2ccc(O)c1O | 90.8% (inactive) and 110% (inactive) |
| COc1cc(-c2nccc3cc4c(cc23)OCO4)cc(OC)c1OC | 34.2% (inactive) and 34.4% (inactive) |

| Structure (SMILES) | growth |
| --- | --- |
| O=C(Cc1cccc2ccccc12)N/N=C/c1ccc2c(c1)CCC2 | 65.2% (inactive) |
| O=C(CCl)c1ccc2c(c1)Nc1ccccc1S2 | 53.7% (inactive) and 50.5% (inactive) |
| NS(=O)(=O)c1cc2c(cc1Cl)NC(C(Cl)Cl)NS2(=O)=O (stereo not given) | 89.2% (inactive) and 92.5% (inactive) |
| CCN(CC)CCCC(C)Nc1cnc(C(=O)Nc2cc(F)cc3cccnc23)cn1 (stereo not given) | 19.7% (inactive) and 3.49% (active) |
| COc1ccc(CCN(C)CCCC(C#N)(c2ccc(OC)c(OC)c2)C(C)C)cc1OC (stereo not given) | 95% (inactive) and 86.2% (inactive) and 97.9% (inactive) |
| CCN(CC)CCNc1ccc(C)c2sc3ccccc3c(=O)c12 (tested in a mixture with another compound) | 55.7% (inactive) and 29.3% (inactive) |
| Oc1c(CN2CCCCC2)ccc2cccnc12 | 16.6% (inactive) |
| O=C(N/N=C/c1cccc2ccccc12)C1CC1 | 88.3% (inactive) |
| O=[N+]([O-])c1ccc(N/N=C\c2cc(Br)ccc2O)nc1 | 17.5% (inactive) and -4.06% (active) |
| O=[N+]([O-])c1ccc(-n2[nH]nnc2=S)cc1 | 106% (inactive) |
| Cc1nn(-c2ccc(Cl)cc2)c2ncnc(N/N=C/c3ccccc3O)c12 | 6.41% (active) and -2.4% (active) |
| O=[N+]([O-])c1ccc(Oc2ccccc2)cc1 | -24% (active) and 92.5% (inactive) |
| CNC(=O)c1cccnc1 | 87.9% (inactive) |
| C#CCN(C)Cc1ccccc1 | 95.2% (inactive) and 131% (inactive) |
| COc1cc(Nc2nc3ccccc3nc2NS(=O)(=O)c2ccc(NC(=O)c3ccc(C)c(OC)c3)cc2)cc(OC)c1 | 20% (inactive) |
| Oc1ccccc1C=NCC1CCC(CN=Cc2ccccc2O)CC1 (stereo not given) | 83.9% (inactive) |
| Oc1ccc(/C=C/c2ccccc2)cc1 | 33.5% (inactive) and 33.3% (inactive) |
| O[C@H](c1cc(C(F)(F)F)nc2c(C(F)(F)F)cccc12)[C@@H]1CCCCN1 | 76.5% (inactive) and 71.6% (inactive) |

Same assay, conditions: 100 µM

| Structure (SMILES) | growth |
| --- | --- |
| O=C(O)c1sccc1O | 15.1% (inactive) |
